# Bioassay records deposited in PubChem by several laboratories.
# KLK7 zymogen act: proKLK7 zymogen activators, primary screen, biochemical, fluorescence intensity | Kallikrein-7 (Homo sapiens), P49862 | purified proKLK7, EDANS-DABCYL substrate fluorescence; 100% is mature enzyme control, 0% vehicle | activation, % at 7 µM | 370,000 tested, 0.9% active | AID 652039, 2013;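 active = activation above the mean of all tested compounds plus 3 SD, computed per campaign excluding outliers beyond control limits, cut at about 13% in these data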
# FXN GAA850 act: FXN promoter activators, primary screen, cell-based, luciferase luminescence, HEK293 lucGAA850 | HEK293 lucGAA850 FXN promoter luciferase reporter, 24 h; percent of 10 µM SAHA response | activation, % at 6 µM | 360,000 tested, 0.56% active | AID 540364, 2011;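 active = activation above the average of all compounds screened plus 3 SD, cutoff fixed separately per campaign, cut at about 7.5% in these data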;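 note: 0% = DMSO wells and 100% = 10 µM SAHA wells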
# FAS-TE inh: FAS thioesterase domain inhibitors, primary screen, biochemical, fluorescence intensity, uHTS; Fatty acid synthase (Homo sapiens), P49327; recombinant FAS-TE, OMFH fluorogenic substrate, fluorescence endpoint; inhibition, % at 15 µM; 360,000 tested, 0.67% active; AID 602261, 2012;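 active = compounds whose normalised, plate-corrected inhibition of enzyme fluorescence in the single-dose primary screen is 50% or more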;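 note: 0% = DMSO with enzyme and 100% = substrate without enzyme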
# SMARCA2 activ: SMARCA2 (BRM) function activators, primary screen, cell-based, luminescence, high throughput | MG213 cells, MMTV-luciferase reporter, dexamethasone, overnight | activation, % at 9.1 µM | 370,000 tested, 1% active | AID 652017, 2013; in the data active = activation above about 7.8%;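 note: 0% = vehicle wells and 100% = reference activator wells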
# KLK7 act conf: proKLK7 zymogen activators, confirmation, biochemical, fluorescence intensity, triplicate. shares compounds with KLK7 zymogen act. purified proKLK7, EDANS-DABCYL substrate fluorescence; scaled: vehicle 0, mature enzyme 100. activation, % at 7 µM. 3,200 tested, 68% active. AID 686949, 2013;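 active = activation, as change over the incubation, above the mean of all tested compounds plus 3 SD, cut at about 13% in these data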
# EDANS interfere: EDANS-DABCYL substrate optical interference, artefact control for kallikrein-7 zymogen activator project, biochemical, fluorescence intensity, high throughput; 3,200 tested, 80% active; no enzyme, 4 h; solvent 0%, active enzyme control 100%; AID 686952, 2013; shares compounds with KLK7 zymogen act; activation, % at 7 µM;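 active = activation above the all-compound mean plus 3 SD, ignoring values outside control-based bounds, cut at about 4.8% in these data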;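 note: value is the 4 h activation minus the activation read at time zero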
# EDANS interf: counter-screen for kallikrein-7 activators: EDANS-DABCYL interference, dose response; shares compounds with KLK7 zymogen act; EDANS-DABCYL peptide fluorescence interference, no enzyme; EC50, µM; 250 tested, 20% active;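 active = compounds that raise the fluorescence signal in this interference counterscreen, with EC50 at or below 10 µM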;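 note: intact quenched peptide substrate alone read at 355 nm excitation and 520 nm emission; signal is fluorescence gain from T0 to T4 after four hours at room temperature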
# Starred values were filed as active, the others as inactive; . = no result shown. Only some compounds are listed: those with a hit (about 2.9% of all), similar ones and a draw of the others.
SMILES,KLK7 zymogen act,FXN GAA850 act,FAS-TE inh,SMARCA2 activ,KLK7 act conf,EDANS interfere,others
CCN(CC)CCN1C(=O)c2ccccc2NC1c1ccccc1F (centres undefined),73.6*,2.4,-10.2,2.2,26.1*,37.6*,
O=C1c2ccccc2NC(c2ccncc2)N1c1ccccn1 (centres undefined),35.9*,0.8,0.8,0.3,18.4*,29.4*,
COc1ccccc1N1C(=O)c2ccccc2NC1c1ccncc1 (centres undefined),6.0,-1.7,-4.5,-0.5,.,.,
CCOc1c2ccc(C(=O)NCc3ccc4c(c3)OCO4)cc2nn1CCOC,13.1*,0.8,-14.9,1.4,-13.6,-19.2,
N#Cc1ccc2c(c1)nc1ccccn12,21.4*,2.7,8.2,4.3,27.4*,23.2*,EDANS interf=>69.6
Clc1ccc2nc3ccccn3c2c1,22.4*,0.4,-2.0,-1.8,41.1*,43.8*,
CCOc1ccc(C(=O)/C=C/Nc2ccc(S(=O)(=O)Nc3cc(C)nc(C)n3)cc2)cc1,147.3*,.,.,0.4,237.7*,176.8*,
Cc1c(-c2cccc(NC(=O)c3ccco3)c2)nc2ncccn12,91.0*,0.0,-2.8,-3.0,68.7*,80.8*,
Cc1cccc(CNC(=O)c2ccc3c(c2)N(C)CCS3)c1,17.9*,-0.5,4.1,0.4,-6.7,-5.6,
Cc1cc(Cn2nnnc2-c2ccncc2)cc(C)c1O,-1.1,1.2,-2.5,3.2,.,.,
CCN(CC)c1ccc(/C=N/NC(=O)c2cccc(S(=O)(=O)N3CCOCC3)c2)cc1,-49.5,0.7,1.7,-2.0,.,.,
COc1ccc(C2CC(c3ccc(Cl)cc3)=NN2c2ccc(S(N)(=O)=O)cc2)cc1 (centres undefined),-228.0,-2.3,23.3,-5.8,.,.,
CCC(C)c1ccc(O)c(NC(=O)c2cccnc2)c1 (centres undefined),0.2,-1.4,-7.9,-3.3,.,.,
CCN1CCN(CCCNC(=O)c2cc3c(s2)-c2ccccc2OC3)CC1,36.8*,2.0,-4.6,1.4,72.8*,70.2*,
C=CCOC(=O)COc1ccc2c(C)c(C)c(=O)oc2c1,14.9*,-0.2,17.9,-4.7,10.7,14.1*,
C=C(C)Cn1c2ccc(NC(=O)NCCc3cccs3)cc2c(=O)n1C,25.8*,0.5,-1.5,-3.4,18.6*,9.8*,EDANS interf=>69.5
CCOc1ccc2c(c1)/C(=C(\C(Cl)=C(Cl)Cl)[N+](=O)[O-])N2,17.9*,0.9,-13.9,1.2,53.4*,61.0*,
COCCn1c(-c2ccco2)nc2nc3ccccc3nc21,42.6*,2.0,-11.8,-0.3,62.3*,82.0*,
CN(C)CCCn1c(=S)[nH]c2ccccc2c1=O,-0.6,2.3,-11.3,-2.8,.,.,
CSc1ncccc1C(=O)OCC(=O)NC1CCCCC1,-0.7,0.3,-4.2,-1.2,.,.,
CN(C)c1ncnc2c1ncn2C1OC(CO)C(O)C1O (centres undefined),-0.3,-6.5,-2.8,-1.7,.,.,
COc1ccc(/C=N/NC(=O)c2nc(Cl)c(Cl)c(N)c2Cl)cc1COc1ccccc1F,42.1*,5.9,6.3,-0.6,58.8*,72.5*,
O=C(Nc1cnn(Cc2ccc(F)cc2)c1)c1cc(-c2ccco2)on1,3.8,0.6,-0.8,3.1,.,.,
Nc1ccc2nc(-c3ccccc3)[nH]c2c1,77.4*,5.3,-2.0,0.1,61.2*,75.6*,
CC(C)OC(=O)CC(=O)CSc1nc2c(cc1C#N)CCCCC2,24.4*,2.6,7.3,4.3,79.8*,81.1*,
SMILES,KLK7 zymogen act,FXN GAA850 act,FAS-TE inh,SMARCA2 activ,KLK7 act conf,EDANS interfere,others
Cc1ccccc1OCCC(=O)OCC(=O)NC1CCCC1,0.5,1.0,-2.7,-1.4,.,.,
CCCCn1c(CCNC(=O)c2cccs2)nc2ccccc21,-0.2,0.2,-3.8,-0.5,.,.,
O=c1c2cc(N3CCOCC3)ccc2[nH]c(=S)n1CCCN1CCCCCC1,103.7*,-1.5,-9.1,-1.4,44.0*,40.8*,
CC(C)n1c(O)c(N=Nc2ccc(Cl)c(C(=O)O)c2)c2ccccc21,0.3,1.3,1.3,-0.3,.,.,
O=C(CC1SC(=Nc2ccccc2)N(Cc2ccccn2)C1=O)Nc1ccc(Br)cc1 (centres undefined),0.8,-1.0,27.7,-2.1,.,.,
S=C(c1ccc(Br)cc1)N1CCN(Cc2ccccc2)CC1,-0.5,0.3,16.4,-2.9,.,.,
COc1ccc(NC(=O)CN2C(=O)c3cccc4cccc2c34)c(OC)c1,304.2*,-0.1,0.7,0.1,59.1*,67.1*,
O=C(Nc1ncc2c(n1)-c1ccccc1CC2)C1CC1,0.2,0.5,-3.6,3.4,.,.,
CCNC(=O)Nc1ccc2c(c1)c(=O)n(C)n2CC=C(C)C,40.4*,-0.8,-4.7,-1.4,32.7*,31.2*,
Cc1ccc(C(=O)N/N=C/c2ccc(-c3ccc(Br)cc3[N+](=O)[O-])o2)o1,-0.1,1.9,-17.4,1.2,.,.,
COc1cc(-c2cnc3c(NC(C)=O)cc(-c4ccc(N5CCN(C)CC5)cc4)cn23)cc(OC)c1OC,-2.5,-8.3,-0.8,-3.9,.,.,
CCN(CC)C(=O)[C@H]1C[C@H](CC(=O)NC/C=C(\C)CCC=C(C)C)C(=O)N2CCc3c([nH]c4cc(-c5ccco5)ccc34)[C@]12C,19.0*,1.2,15.4,-4.3,4.0,12.4*,
CC(SCC(=O)O)c1nc2ccccc2[nH]1 (centres undefined),-0.1,0.4,-5.1,-1.7,.,.,
COc1ccc(/C=C(\NC(=O)c2ccccc2)C(=O)N/N=C/c2sccc2C)cc1,-3.6,0.3,41.2,0.5,.,.,
Cc1cc(=O)oc2c3c(cc(OCC(=O)NC4CC4)c12)OC(C)(C)CC3,14.6*,1.4,0.9,-0.8,22.1*,27.1*,
Cc1ccc(Cn2c(=S)[nH]c3ccc(N4CCOCC4)cc3c2=O)o1,45.1*,4.3,1.3,2.2,100.6*,104.9*,
Cc1cc2[nH]c(=O)c(=O)[nH]c2cc1S(=O)(=O)NCc1ccccc1,22.6*,-0.3,-3.8,-3.0,3.7,6.0*,
Cc1cc(=O)oc2c3c(cc(OCC(=O)NCC(=O)O)c12)OC(C)(C)CC3,43.2*,1.6,-4.6,2.3,66.0*,79.4*,
N#C/C(=C\c1cc([N+](=O)[O-])c(N2CCOCC2)cc1N1CCOCC1)c1nc2ccccc2[nH]1,-0.4,-0.6,32.4,-0.3,.,.,
COc1ccc(C2=CC(c3ccc(OC)c(OC)c3)n3nnnc3N2)c(OC)c1 (centres undefined),15.8*,1.5,0.3,-0.2,10.9,-15.4,
O=C(Nc1nc2ccccc2s1)c1ccc(F)cc1,-0.7,0.1,4.1,2.1,.,.,
